TexasRed fluor = Total Fluorescence Counterscreen for Inhibitors of the Interaction of Thyroid Hormone Receptor and Steroid Receptor Coregulator 2. TRb/SRC2 Texas Red total fluorescence interference. Potency, µM (series often up to 106 µM), for inactives: at the top dose fluorescence change, negative = quenching. 280,000 tested, 0.29% active; active = well fitted curve in either direction with a large enough effect; inconclusive = small, poorly fitted or top-dose-only effect; note: potency is the fitted concentration of half-maximal effect
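Human TRβ ligand-binding domain (0.6 uM) and Texas Red SRC2 peptide (20 nM) in Tris buffer with 1 uM T3 and 5% DMSO were incubated with pinned compound for 5 hr at ambient temperature. Total fluorescence was computed as S + 2P (555/632 nm).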
TRb SRC2 PPI = qHTS for Inhibitors of the Interaction of Thyroid Hormone Receptor and Steroid Receptor Coregulator 2; Potency, µM (doses to about 106 µM), for inactives: top-dose activity change, negative = inhibition, hits mostly inhibitors; 280,000 tested, 0.065% active; TRbeta-SRC2 peptide binding, fluorescence polarization; receptor liganded with 1 µM T3; Thyroid hormone receptor beta (Homo sapiens), P10828;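 note: potency is the fitted concentration of half-maximal effect; plate controls were bound peptide for no effect and peptide without receptor for full effect; nearly all actives have a fitted effect of over 50% in size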
Target sequence (P10828 whole entry, looked up): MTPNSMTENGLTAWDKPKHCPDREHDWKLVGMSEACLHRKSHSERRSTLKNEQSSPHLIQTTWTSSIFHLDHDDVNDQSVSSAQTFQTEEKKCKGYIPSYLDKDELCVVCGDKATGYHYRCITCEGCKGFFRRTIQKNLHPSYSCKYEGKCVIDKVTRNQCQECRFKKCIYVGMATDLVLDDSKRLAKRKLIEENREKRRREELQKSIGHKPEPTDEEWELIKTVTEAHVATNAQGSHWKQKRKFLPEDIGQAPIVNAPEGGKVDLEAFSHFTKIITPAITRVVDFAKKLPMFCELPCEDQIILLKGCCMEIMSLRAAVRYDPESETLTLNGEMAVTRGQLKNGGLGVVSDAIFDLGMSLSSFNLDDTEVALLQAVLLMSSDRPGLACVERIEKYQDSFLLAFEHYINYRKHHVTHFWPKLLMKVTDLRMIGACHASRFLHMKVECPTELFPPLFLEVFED
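Fluorescence polarization of 20 nM Texas Red SRC2 peptide (20-aa NR interaction domain) bound to 0.6 uM human TRb ligand-binding domain, with 1 uM T3, after 5 hr at ambient temperature; inhibition seen as decreased polarization.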
Tau FP inhib = qHTS for Inhibitors of Tau Fibril Formation, Fluorescence Polarization. Microtubule-associated protein tau (Homo sapiens), P10636. K18 P301L tau heparin fibrillization, Alexa594 FP, 6 h. Potency, µM (series often up to 57.7 µM), inactives show at the top dose activity, negative = inhibition, hits mostly inhibitors. 280,000 tested, 0.39% active. AID 1468, 2008; note: potency is the fitted concentration of half-maximal effect; nearly all actives have a fitted effect of over 55% in size
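FP of Alexa 594-tau after heparin (20 uM) induction. Substrate: human K18 P301L, 15 uM unlabeled, 0.24 uM labeled. Buffer 100 mM sodium acetate pH 7. 6 hr, 37 C.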
Tau fibril ThT = qHTS for Inhibitors of Tau Fibril Formation, Thioflavin T Binding; Microtubule-associated protein tau (Homo sapiens), P10636; AID 1460, 2008; 270,000 tested, 2.1% active; Potency, µM (highest dose often 57.4 µM), without a hit: at the top dose activity, negative = inhibition, usual class: inhibitors; recombinant tau K18 P301L, heparin-induced fibrillization, ThT fluorescence; note: potency is the fitted concentration of half-maximal effect; nearly all actives have a fitted effect of over 55% in size
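Aggregation was driven by heparin (20 uM final) acting on recombinant tau […] bearing P301L in 100 mM sodium acetate pH 7; fibrils were detected with Thioflavin T.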
PNC inhibitor = High Content Assay for Compounds that inhibit the Assembly of the Perinucleolar Compartment | PC3M PTB-GFP, PNC prevalence imaging, 16 h; active compounds read low | activity change (PNC), negative = inhibition, % at 10 µM | 140,000 tested, 3.1% active;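 active = readout at or below -70, meaning at least 70% loss of cells showing the perinucleolar compartment, a nuclear body marking cancer cells; inconclusive = readout between -30 and a set limit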;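 note: plate controls were DMSO wells for no effect and camptothecin positive control wells for full effect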
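PC3M cells stably expressing PTB-GFP, 750–1000 cells/well, treated 16 h at 37 °C with compound (23 nl of library stock), in duplicate. After paraformaldehyde fixation and Hoechst stain, imaged at 20x; PNC prevalence scored by image analysis.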
Tau fluor cs = Counterscreen qHTS for Inhibitors of Tau Fibril Formation, Fluorescence Polarization; tau K18 P301L (four-repeat tau fragment) Alexa594 fluorescence, heparin fibrillization; Potency, µM (titrated, usually from 57.7 µM), for inactives: top-dose activity change, negative = decrease; 280,000 tested, 0.93% active; note: potency is the fitted concentration of half-maximal effect; nearly all actives have a fitted effect of over 55% in size
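Human K18 P301L tau (15 uM unlabeled plus 0.24 uM Alexa 594-labeled, final) in 100 mM sodium acetate pH 7 was mixed with compound and 20 uM heparin and incubated 6 hr at 37 C.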
An asterisk follows results filed as active; u = inconclusive; x = no result shown; [ ] = remark or other dose. The list is not random: actives were taken first. Their share in the collection is about 4.6%. Unless noted, calls come from the whole dose curve; as a rule, active = well fitted curve in the direction sought with a large enough effect; inconclusive = small, poorly fitted or top-dose-only effect, or another doubt; inactive = no such curve, though single readings can be large; an effect the other way counts as inactive or inconclusive. Unless noted, % is set by controls: 0 for no effect and ±100 for the full control effect.

SMILES	TexasRed fluor	TRb SRC2 PPI	Tau FP inhib	Tau fibril ThT	PNC inhibitor	Tau fluor cs
CC1(C)Cc2c(sc(NC(=O)c3ccccc3)c2C(=O)O)CO1	0.3%	1.6%	-6.1%	u	x	-12.6%
CCOc1cc(/C=N/NC(=O)c2cccc([N+](=O)[O-])c2)ccc1OS(=O)(=O)c1ccccc1	-2.3%	-0.7%	-8.5%	-16.8%	40.6	14.1µM*[quencher]
Cc1ccc(N2CCN(c3nc4ccccc4c4nnc(C)n34)CC2)c(C)c1	-2.0%	4.6%	-1.1%	u	x	-10.4%
O=C1NN(c2ccccc2)C(=O)/C1=C/c1ccc(-c2ccc(Cl)c(C(=O)O)c2)o1	-0.3%	4.9%	-9.0%	7.08µM*	x	u
C=CS(=O)(=O)c1sc(Cl)c(N2CCOCC2)c1[N+](=O)[O-]	-1.1%	-9.7%	-1.9%	3.55µM*	x	u
CC(=O)c1cccc(Nc2nc(-c3ccccc3Cl)nc3ccccc23)c1	-14.4%	10.9%	u	-6.4%	x	u
C=C1C2(C(=O)NCc3ccco3)CCC(C2)C1(C)C (stereo not drawn)	0.2%	-10.4%	8.8%	-3.8%	u	3.4%
CC(C)COc1ccc(C(=O)Nc2sc3c(c2C(=O)O)CC(C)(C)OC3)cc1	1.1%[53 µM]	13.5%[53 µM]	-8.3%	15.8µM*	x	u
Nc1[nH]n2c(=O)c3c(nc2c1N=Nc1ccccc1)CCCC3	-3.0%	5.6%	0.9%	4.47µM*	1.1	u
CC(C)(C)/C(O)=C/c1nc2ccccc2oc1=O	-8.8%	-2.5%	-5.6%[2.34 µM]	-2.1%	x	-3.7%
COc1cc(CN(C(=O)c2ccc(OC(C)C)cc2)C2CCS(=O)(=O)C2)cc(OC)c1OC (stereo not drawn)	1259µM*[quencher]	-7.9%	-4.6%	u	x	-29.6%
CC(=O)Nc1ccc2nc(SCC(=O)NCCOc3ccccc3)sc2c1	-0.3%	8.7%	-10.7%	-18.3%	x	-11.0%
Nc1c(C(=O)Nc2ccccc2F)sc2nc(-c3ccco3)ccc12	-0.6%	7.6%	0.0%	u	11.0	u
Cc1ccccc1Nc1cc(C(=O)NCCCN2CCN(c3cccc(Cl)c3)CC2)c2ccccc2n1	-3.7%	-1.1%	-14.8%	u	x	u
CCc1ccc(N2CC(C(=O)OC)CC2=O)cc1 (stereo not drawn)	-1.7%	8.0%	2.4%	-4.7%	x	-0.5%
O=C(NN1CCOCC1)c1cc(S(=O)(=O)Nc2cccc(C(F)(F)F)c2)ccc1Cl	-2.2%	-2.0%	2.6%	0.6%	-97.7*	-4.0%
O=C(Oc1ccccc1F)c1nc(SCc2ccccc2F)ncc1Cl	-0.3%	-1.0%	-8.9%	22.4µM*	x	-24.6%
CC1=C(C(=O)Nc2ccc(C)cc2C)C(c2ccccc2F)n2nc(SCC(=O)c3ccc(C)cc3)nc2N1 (stereo not drawn)	0.0316µM*[quencher]	-17.7%	u	u	x	27.2%
Cc1cccc(OCC(=O)N=Nc2c(O)[nH]c3ccc([N+](=O)[O-])cc23)c1	-2.5%	7.4%	-7.2%	3.98µM*	x	u
Cc1ccc(C)c(NC(=S)NNC(=O)c2csc(C)c2C)c1	2.1%	-7.5%	-3.1%	-4.3%	u	3.3%
CCOC(=O)C1CCC(CN(Cc2ccc(OC)cc2)S(=O)(=O)c2ccc(C)cc2)CC1 (stereo not drawn)	-0.1%	-2.3%	-8.1%	-5.9%	x	-16.6%
O=C(NNC(=O)c1cccnc1)NC12CC3CC(CC(C3)C1)C2	-1.4%	-4.0%	-1.2%	2.8%	-80.8*	5.0%
COc1ccc(/C=C/C(=O)C2C(=O)C=C(C)OC2=O)cc1O (stereo not drawn)	-3.4%	10.4%	-2.1%	25.1µM*	-20.0	u
O=C(OCCN1C(=O)c2cccc3c(N4CCOCC4)ccc(c23)C1=O)c1cc(Cl)cc(Cl)c1	1.0%	-8.5%	-11.0%	-2.4%	u	-4.7%
